Results on 38 molecules are retold here after PubChem BioAssay (NCI).

The panel holds about 83,000 compounds, 20% with a hit somewhere; the sample as a whole holds those more often.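 Step 1: grow cells in 96-well plates. Step 2: add test compound at a single concentration. Step 3: incubate 48 h. Step 4: record percent growth.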 Active and inactive are the calls of the source. How the source made its calls: active means growth percent below 10; inactive means the rest.

For one experiment, the system named is OVCAR-5 ovarian. The experiment in a line: NCI-60 one-dose screen, 48 h (100 = growth as untreated, 0 = no growth, -100 = all killed). The conditions noted are these: 10 µM unless noted.
Consider `O=C(COc1ccc(/C=C2\C(=O)Nc3ccc(Cl)cc32)cc1)Nc1ccc(Cl)cc1`, for which the growth was 69.8% (inactive).

Turning to `Cc1cc2nc3c4cc(C#N)ccc4n(CCN(C)C)c3nc2cc1C`, the growth was 6.4% (active).

`O=C(NCCNc1cc(-c2cn(-c3ccccc3)nc2-c2cccc(O)c2)ccn1)Nc1cc(C(F)(F)F)cc(C(F)(F)F)c1`: the growth was 97.3% (inactive).

Consider `CCCCCc1ccc(S(=O)(=O)Nc2cc(-c3csc(N)n3)ccc2OC)cc1`, for which the growth is 110% (inactive).

The subject of the next experiment is OVCAR-4 ovarian. Described as above. The following applies: 10 µM unless noted.
As for `N#C/C(=C\c1ccc(-c2ccc(Cl)cc2)o1)C(=O)Nc1ncc(Cc2ccc(Br)cc2)s1`, the growth was -26.7% (active).

Consider `CC(O)c1cccc(/C(N)=N/C(N)=N/c2nc3ccccc3s2)c1` (stereo not drawn), for which the growth is 105% (inactive).

As for `Cn1c(SCC(=O)c2ccc(Br)cc2)nc2ccccc2c1=O`, the growth is 81.8% (inactive).

On to `NC(N)=NS(=O)(=O)c1ccc(N=Nc2c(N)nn(-c3ccc([N+](=O)[O-])cc3[N+](=O)[O-])c2N)cc1`, for which the growth was 104% (inactive).

On to `O=C(CCCCCCN1CC(=O)N2[C@@H](c3cccs3)c3[nH]c4ccccc4c3C[C@H]2C1=O)NO`, for which the growth is 95.6% (inactive).

Regarding `O=C(CSc1nc2ccccc2c(=O)n1CCc1ccccc1)Nc1ccc(S(=O)(=O)Nc2ccc(Cl)nn2)cc1`, the growth is 93.1% (inactive).

For `CC1=C(C)C(=O)C(Nc2ccc(C)c(C)c2)=C(Br)C1=O`, the growth was 55.1% (inactive).

As for `COc1cc(/C=C2/C(=O)Nc3ccc(Cl)cc32)ccc1OCc1ccc(Cl)cc1`, the growth was 20.3% (inactive).

`Cc1ccc2c(n1)C(=O)C(Cl)=C(Nc1ccc(C(C)C)cc1)C2=O`: the growth is -74% (active).

Turning to `CN1CCN(c2ccc(Nc3nc(NCCNS(=O)(=O)c4ccccc4)c4sccc4n3)cc2)CC1`, the growth was 92.5% (inactive).

For the molecule `CNC(=O)c1cc(N2CCc3cc(NC(=O)Nc4ccc(N5CCN(C)CC5)c(C(F)(F)F)c4)ccc32)ccn1`, the growth is 83.4% (inactive).

As for `C=C(C)[C@@H]1CC[C@]2(COCCCNCCCN)CC[C@]3(C)[C@H](CC[C@@H]4[C@@]5(C)CC[C@H](O)C(C)(C)[C@@H]5CC[C@]43C)[C@@H]12`, the growth was -68.5% (active).

Take `CN1CCN(Cc2ccc(NC(=O)c3cncc(C#Cc4cnc5ccc(OCC6COC6)nn45)c3)cc2C(F)(F)F)CC1`: the growth was -69.9% (active).

As for `CCN(CC)S(=O)(=O)c1ccc(-c2nc(C(Cl)Cl)nc3cc(-c4ccc(F)cc4)nn23)cc1`, the growth was 45.2% (inactive).

For the molecule `O=C(COc1ccc(/C=C2\C(=O)Nc3ccc(F)cc32)cc1)Nc1ccccc1`, the growth was 100% (inactive).

In the case of `CN1CCN(c2ccc(Nc3nc(NCCCNS(=O)(=O)c4ccc(F)cc4)c4sccc4n3)cc2)CC1`, the growth was 60% (inactive).

As for `COc1cccc(N2CCN(C3=C(Cl)C(=O)c4ncccc4C3=O)CC2)c1`, the growth is 80.5% (inactive).

With `C#CCOc1cccc(-c2nc(N)nc(Nc3ccccc3SSc3ccccc3Nc3nc(N)nc(-c4cccc(OCC#C)c4)n3)n2)c1`, the growth is 80.9% (inactive).

`O=C(CSc1nnc(-c2ccc(Cl)cc2)n1-c1ccccc1)Nc1ccc(Cl)cc1`: the growth was -55.8% (active).

Turning to `NC(=O)n1c(=O)n(-c2cccc(C(F)(F)F)c2)c(=O)c2cc(-c3ccc(F)cc3F)ccc21`, the growth was 28.4% (inactive).

Take `C#CCOc1ccc(/C=N/Nc2nc(-c3ccc(OC)cc3)cs2)cc1`: the growth is 53.1% (inactive).

On to `O=C(CSc1nnc(-c2ccc(Cl)cc2)n1-c1ccccc1)Nc1ccccc1Cl`, for which the growth was 8.39% (active).

With `CCOC(=O)c1c(NC(=O)c2cccc(C(F)(F)F)c2)sc2c3c(ccc12)OCN(C)C3`, the growth is -44.2% (active).

`CN1CCN(Cc2ccc(NC(=O)c3cncc(C#Cc4cnc5ccc(OCCCS(C)(=O)=O)nn45)c3)cc2C(F)(F)F)CC1`: the growth is -29.7% (active).

For the molecule `CCOC(=O)c1c(NCC(=O)Nc2cccc([N+](=O)[O-])c2)sc(C(C)=O)c1C`, the growth was 4.88% (active).

For `N#Cc1c(-c2cccs2)cc(-c2cnccn2)nc1SCC(=O)N/N=C/c1ccccc1`, the growth was 3.09% (active).

Regarding `CN1CCN(Cc2ccc(NC(=O)c3cncc(C#Cc4cnc5ccc(O[C@@H]6CCOC6)nn45)c3)cc2C(F)(F)F)CC1`, the growth was -73.7% (active).

In the case of `O=C(CCCCCCNC(=O)c1csc(Br)n1)NO`, the growth is 69.6% (inactive).

Regarding `COC(=O)c1ccc(NC2=C(Cl)C(=O)c3nc(C)ccc3C2=O)cc1`, the growth was 58.5% (inactive).

On to `CCOP(=O)(OCC)OC[C@]12CCC(C)(C)C[C@H]1C1=CC[C@@H]3[C@@]4(C)CC[C@H](OP(=O)(OCC)OCC)C(C)(C)[C@@H]4CC[C@@]3(C)[C@]1(C)CC2`, for which the growth is 65.9% (inactive).

Take `C/C(=N/N)c1nnn(-c2ccc(Br)cc2)c1C`: the growth is 110% (inactive).

For `O=C(N/N=C\c1ccc(F)cc1)c1ccc2nc(-c3ccc(Br)cc3)[nH]c2c1`, the growth was 12.5% (inactive).

As for `CN1CCN(c2ccc(Nc3nc(NCCNS(=O)(=O)c4ccc5ccccc5c4)c4sccc4n3)cc2)CC1`, the growth is 82.3% (inactive).

For the molecule `CCn1c2ccc(/C=N/N(C)S(=O)(=O)CCN(C)C)cc2c2cc(/C=N/N(C)S(=O)(=O)CCN(C)C)ccc21`, the growth is 69.2% (inactive).
